{
  "source": "PubChem BioAssay (EPA / NIEHS)",
  "note": "Active and inactive are the calls of the source. Rule for the calls: active = hit-call score of the fitted dose curve at least 0.9, where 1 is the maximum; inactive = score below 0.9.",
  "data": [
    {"target": "Transcription factor E2F1 (Homo sapiens) (UniProt Q01094)", "sequence (Q01094 whole entry, looked up)": "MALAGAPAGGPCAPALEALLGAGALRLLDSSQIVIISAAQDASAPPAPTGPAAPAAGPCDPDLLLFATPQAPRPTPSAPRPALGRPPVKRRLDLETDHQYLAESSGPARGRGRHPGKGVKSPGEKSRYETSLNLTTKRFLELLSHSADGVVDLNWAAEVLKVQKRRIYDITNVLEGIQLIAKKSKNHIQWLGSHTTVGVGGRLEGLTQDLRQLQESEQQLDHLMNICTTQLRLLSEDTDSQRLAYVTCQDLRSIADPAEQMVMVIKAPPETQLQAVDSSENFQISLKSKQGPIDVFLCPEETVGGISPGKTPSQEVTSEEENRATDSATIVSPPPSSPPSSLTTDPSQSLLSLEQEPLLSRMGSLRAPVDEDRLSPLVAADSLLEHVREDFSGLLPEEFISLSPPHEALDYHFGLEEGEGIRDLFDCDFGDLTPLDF", "test": "ATG_E2F_CIS: Attagene CIS-FACTORIAL HepG2 Assay for human E2F Transcription Factor 1 (AID 2282935)", "conditions": "HepG2 Attagene cis-reporter, E2F reporter RNA transcripts; actives raise or lower the signal", "protocol": "ATG_CIS is a cell-based, multiplexed-readout assay that uses HepG2, a human liver cell line, with measurements taken at 24 hours after chemical dosing in a 24-well plate.ATG_E2F_CIS is one of 52 assay component(s) measured or calculated from the ATG_CIS assay. It is designed to make measurements of mRNA induction, a form of inducible reporter, as detected with fluorescence intensity signals by Reverse transcription polymerase chain reaction (RT-PCR) and Capillary electrophoresis technology.Data from the assay component ATG_E2F_CIS was analyzed into 1 assay endpoint. This assay endpoint, ATG_E2F_CIS, was analyzed with bidirectional fitting relative to DMSO as the negative control and baseline of activity. Using a type of inducible reporter, measures of mRNA for gain or loss-of-signal activity can be used to understand the reporter gene at the transcription factor-level as they relate to the gene E2F1. Furthermore, this assay endpoint can be referred to as a primary readout, because this assay has produced multiple assay endpoints where this one serves a reporter gene function. To generalize the intended target to other relatable targets, this assay endpoint is annotated to the dna binding intended target family, where the subfamily is E2F transcription factor.\nHuman liver HepG2 cells are transiently transfected with multiple reporter transcription units (MRTUs) in 6-well plates using FuGene 6 reagent (Roche; 3 ml FuGene/1 mg DNA). The MRTU constructs are regulated by a cis-regulating element (promoter). […] A major difference between the CIS and TRANS system is that in CIS activities of endogenous TFs are measured, whereas the TRANS assay evaluates changes in activities of exogenous, chimeric NR-Gal4 proteins. […] At the end of 24 hour incubation, total RNA was isolated using TriZol reagent (Invitrogen). The isolated RNA is then reverse-transcribed using oligo(dT) primer and Mo-MLV reverse transcriptase (Invitrogen) with DNAse I (Ambion) treatment for 30 min. The one-tenth of the produced cDNA was amplified by PCR using Taq DNA polymerase (Invitrogen) and two reporter sequence-specific primers. The PCR products were fluorescently labeled by primer extension with 6-arboxyfluorescein (6-FAM) 5'-labeled reporter sequence-specific primer (2 min at 95 C, 20 s at 68 C and 10 min at 72 C) and these products were digested with 5U of HpaI (New England Biolabs) for 2h at 37 C. The fragments were purified using Qiaquick PCR columns (Qiagen), analyzed on an ABI 3130xL genetic analyzer (Applied Biosystems) with peak positions identified by using a set of X-rhodamine (ROX)-labeled MapMarker1000 molecular weight standards (BioVentures). The raw capillary electrophoresis data was processed using Attagraph software (Attagene).", "values": [
      {"smiles": "Clc1sc(Cl)c(Cl)c1Cl", "outcome": "inactive"},
      {"smiles": "CNCCCC12CCC(c3ccccc31)c1ccccc12", "outcome": "inactive"},
      {"smiles": "CCCCCC(=O)OCCc1ccccc1", "outcome": "inactive"},
      {"smiles": "CC[C@]12CCCN3CCc4c(n(c5ccccc45)[C@@](O)(C(=O)OC)C1)[C@@H]32", "outcome": "inactive"},
      {"smiles": "C[C@H]1C[C@H]2[C@@H]3CCC4=CC(=O)C=C[C@]4(C)[C@@]3(F)[C@@H](O)C[C@]2(C)[C@@]1(O)C(=O)COP(=O)(O)O", "outcome": "inactive"},
      {"smiles": "Sc1nc(S)nc(S)n1", "outcome": "inactive"},
      {"smiles": "O=c1cc(-c2ccccc2)oc2cc(O)cc(O)c12", "outcome": "inactive"},
      {"smiles": "c1ccc2[nH]ccc2c1", "outcome": "inactive"},
      {"smiles": "CC[Si](OC(C)=O)(OC(C)=O)OC(C)=O", "outcome": "inactive"},
      {"smiles": "CCCCCNCCCCC", "outcome": "inactive"},
      {"smiles": "CCCOCC(C)O", "note": "(stereo not given)", "outcome": "inactive"},
      {"smiles": "Cc1ccc(C(=O)c2cc(O)c(O)c([N+](=O)[O-])c2)cc1", "outcome": "inactive"},
      {"smiles": "C=C(C)[C@@H]1CC[C@@H](C)C[C@@H]1O", "outcome": "inactive"},
      {"smiles": "O=C(O)Cc1cccc2ccccc12", "outcome": "inactive"},
      {"smiles": "CC(C)=CCC[C@](C)(O)[C@@H]1CC=C(C)CC1", "outcome": "inactive"},
      {"smiles": "CN(C)CCOCCN(C)C", "outcome": "inactive"},
      {"smiles": "Nc1nc2ccc([N+](=O)[O-])cc2s1", "outcome": "inactive"},
      {"smiles": "CC1=CCC2C(C1)C2(C)C", "note": "(stereo not given)", "outcome": "inactive"},
      {"smiles": "NC(=O)NC1NC(=O)NC1=O", "note": "(stereo not given)", "outcome": "inactive"},
      {"smiles": "CCCCCCOC(=O)CCCCC", "outcome": "inactive"},
      {"smiles": "CC1(C)[C@@H]2CC[C@@]1(C)[C@H](O)C2", "outcome": "inactive"},
      {"smiles": "C=C[C@@H](C)CCC=C(C)C", "outcome": "inactive"},
      {"smiles": "CC1(CO)CN(c2ccccc2)NC1=O", "note": "(stereo not given)", "outcome": "inactive"},
      {"smiles": "CCCCNC(=O)NS(=O)(=O)c1ccc(N)cc1", "outcome": "inactive"},
      {"smiles": "COCCCOc1ccnc(CS(=O)c2nc3ccccc3[nH]2)c1C", "note": "(stereo not given)", "outcome": "inactive"},
      {"smiles": "C=CC(C)(C)O", "outcome": "inactive"},
      {"smiles": "CC1CC(OC(=O)c2ccccc2O)CC(C)(C)C1", "note": "(stereo not given)", "outcome": "inactive"},
      {"smiles": "C=CC(=O)OCCOCCOCC", "outcome": "inactive"},
      {"smiles": "O=C(Cl)c1cccc(C(=O)Cl)c1", "outcome": "inactive"},
      {"smiles": "CC(=O)[O][Al][O]C(C)=O", "outcome": "inactive"},
      {"smiles": "COc1ccnc(CS(=O)c2nc3cc(OC(F)F)ccc3[nH]2)c1OC", "note": "(stereo not given)", "outcome": "inactive"},
      {"smiles": "Nc1ccc(F)c([N+](=O)[O-])c1", "outcome": "inactive"},
      {"smiles": "CC(C)C1CCC(O)CC1", "note": "(stereo not given)", "outcome": "inactive"},
      {"smiles": "CN(C)C(=N)N=C(N)N", "outcome": "inactive"},
      {"smiles": "CCCC(C)C=O", "note": "(stereo not given)", "outcome": "inactive"},
      {"smiles": "O=c1[nH]nnc2ccccc12", "outcome": "inactive"},
      {"smiles": "OCCOCCOCCOCCO", "outcome": "inactive"},
      {"smiles": "CCC(O)CO", "note": "(stereo not given)", "outcome": "inactive"},
      {"smiles": "CCN(CC)CCOC(=O)c1ccc(N)cc1", "outcome": "inactive"},
      {"smiles": "O=C(O)c1ccc([N+](=O)[O-])cc1", "outcome": "inactive"}
    ]}
  ]
}
